This note sets out measurements from PubChem BioAssay (NCI).

Each structure is given as a SMILES string. The panel holds about 83,000 compounds, 20% with a hit somewhere; the sample as a whole holds those more often.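 Compound tested at a single concentration for 48 hours in 96-well plates; a percent growth value below 10 was scored as active.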 Values without a mark were called inactive. Calls of active or inactive are those of the source.

The test system of one assay is MCF7 breast. The assay can be described thus: NCI-60 one-dose screen, 48 h (100 = growth as untreated, 0 = no growth, -100 = all killed). To be noted: 10 µM unless noted.
Turning to `CCN(CC)CCOCC[C@H]1CC[C@H]2[C@@H]3[C@H](C)Cc4cc(OS(N)(=O)=O)ccc4[C@H]3CC[C@]12C`, the growth was -63.1% (active).
Still for that read-out and setting: with `CCN(CC)c1ccc(/C=C/C(=O)c2cccc(NS(C)(=O)=O)c2)cc1` the figure was 22.8%.
On the same count and under the same terms, the value for `C/C(=C\CCc1ccoc1)CC/C=C(\C)CCCC1COC(=O)C1` (stereo not drawn) was 90.6%; that for `O=C(COc1ccc(/C=C2\Cc3ccccc3C2=O)cc1)c1ccc(Cl)cc1` was 97.1%; that for `O=C(Nc1cccc(-n2cc(-c3ccncc3)c(-c3cc(O)cc(Cl)c3)n2)c1)Nc1ccc(Cl)c(Cl)c1` was 2.74% (active).
On the same count and under the same terms, the value for `CCc1nn2c(-c3ccc(Cl)cc3C)c(-c3cc(OC)c(OC)c(OC)c3)nc2s1` was 50.7%; that for `C[N+]1(C)C2CC[C@@H]1CC(OC(=O)C(O)c1ccccc1)C2` (stereo partly drawn) was 106%; that for `COc1ccc2c(c1)sc1nc(-c3ccc(Br)cc3)cn12` was 80.4%.
For the compound `O=C(COc1cccc(/C=C2\Cc3ccccc3C2=O)c1)c1ccc(Cl)cc1`, the growth is 78%.
On the same count and under the same terms, the value for `O=C1C2C(C(=O)N1CC[Se][Se]CCN1C(=O)C3C(C1=O)[C@H]1C=C[C@@H]3C1)[C@H]1C=C[C@@H]2C1` (stereo partly drawn) was 9.03% (active); that for `COC(=O)[C@H]1[C@H]2C[C@@H]3c4[nH]c5cc(OC)ccc5c4CCN3C[C@H]2C[C@@H](OC(=O)/C=C/c2cc(OC)c(OC)c(OC)c2)[C@@H]1OC` was 29.1%.
The same measure, in the same setting: the value for `CC1C(=O)NC2=Nc3ccccc3C(=O)NN21` (stereo not drawn) was 73.9%; that for `C[C@H]1c2cccc(O)c2C(O)=C2C(=O)[C@]3(O)C(O)=C(C(N)=O)C(=O)[C@@H](N(C)C)[C@@H]3[C@@H](O)[C@@H]21` was 58.9%.
Same read-out and setting: the value for `CC(=O)N1N=C(c2ccc(Nc3nc(NCCO)nc(NCCO)n3)cc2)CC1c1ccc(Cl)cc1` (stereo not drawn) was 90.5%; that for `COC(=O)C1=CCC(n2cnc3c(N)ncnc32)O1` (stereo not drawn) was 120%.
As for `Cc1nn(-c2ccccc2)c2nc(N)c(C3=NCCO3)nc12`, the growth is 83.6%.
Turning to `CCCc1n(Cc2ccc3ccccc3c2)cc[n+]1Cc1ccc2ccccc2c1`, the growth is -16.7% (active).
Same read-out and setting: the value for `BrC1CC(Br)c2c1c1c(c3c2C(Br)CC3Br)C(Br)CC1Br` (stereo not drawn) was 49.6%; that for `O=C(CNc1ccc2c(c1)C(=O)c1ccccc1C2=O)Nc1ccc2c(c1)C(=O)c1ccccc1C2=O` was -71.1% (active); that for `Cc1ccc(NC(=O)c2sc3nc4c(cc3c2N)C(=O)CCC4)cc1` was 67.7%.
`CCCCCCCCN(CCO)CCCCCCCC`: the growth was 93.5%.
The same measure, in the same setting: the value for `COc1cc(-c2nc3nc4sc(C)c(C)c4c(=O)n3[nH]2)cc(OC)c1OC` was 35.7%.
Regarding `COC(=O)Nc1ccc2ccc3c(NC(=O)OC)ccc4ccc1c2c43` (tested in a mixture with another compound), the growth was 31.4%.
The same measure, in the same setting: the value for `COc1ccc(Cl)cc1Nc1nc(C(F)(F)F)ccc1C(=O)N/N=C/c1c(Cl)cccc1Cl` was 185%; that for `O=C(/C=C/c1cccc(O)c1)c1cccc(-n2cc(-c3ccccc3)[nH]c2=O)c1` was 6.52% (active).
The same measure, in the same setting: the value for `COc1ccc2c(=O)c(OC)c(-c3cc(OC)c(OC)c(OC)c3)oc2c1` was 88%.
Still for that read-out and setting: with `CC(=O)Nc1ccc(C(=O)COc2cccc(/C=C3\CCc4ccccc4C3=O)c2)cc1` the figure was 19.6%.
For `O=C1Nc2ccc(Cl)cc2[C@@](C#CC2CC2)(C(F)(F)F)O1`, the growth is 105%.
Still for that read-out and setting: with `CC(C)N(Cc1ccccc1)c1c(Cl)ssc1=O` the figure was 101%; with `CCCCCc1c(C)[nH]c(/C=C2\N=C(c3ccc[nH]3)C=C2OCc2ccccc2)c1C`, -73% [100 µM] (active); with `COc1cc(/C=C/C(=O)CC(=O)/C=C/c2ccc(OC(=O)C3C4CC5CC(C4)CC3C5)c(OC)c2)ccc1OC(=O)C1C2CC3CC(C2)CC1C3` (stereo not drawn), 110%.
The same measure, in the same setting: the value for `CC[C@H]1CN2CCc3cc(OC)c(OC)cc3C2C[C@@H]1CC1NCCc2cc(OC)c(OC)cc21` (stereo partly drawn) was -2.18% (active); that for `Cc1ccc(S(=O)(=O)NCCN2c3nc4ccccc4cc3Sc3cc4ccccc4nc32)cc1` was 69%; that for `Cn1cnc([N+](=O)[O-])c1Sc1nc(N)nc2nc[nH]c12` was 15.1%.
For the compound `O=c1oc2c(cc1-c1ccc([N+](=O)[O-])cc1)C(O)Oc1ccccc1-2` (stereo not drawn), the growth was 90.8%.
Same read-out and setting: the value for `CCCCCc1c(C)[nH]c(/C=C2\N=C(c3ccc[nH]3)C=C2Oc2ccc(Cl)cc2)c1C` was -68.5% [100 µM] (active); that for `CC1C(C)N(C(=O)CCl)c2ccccc2N1C(=O)CCl` (stereo not drawn) was -49.4% (active); that for `Nc1nc(NC2CC2)c2ncn(C3C=CC(CO)C3)c2n1` (stereo not drawn) was 107%.
The same measure, in the same setting: with `O=C(CNC(=O)c1cccc2ccccc12)Nc1ccccc1Oc1ccc(O)cc1` the figure was 27.1% [5 µM].

Another assay deals with HCT-116 colon. The description is as above. The settings on record: 10 µM unless noted.
For the compound `CCN(CC)CCOCC[C@H]1CC[C@H]2[C@@H]3[C@H](C)Cc4cc(OS(N)(=O)=O)ccc4[C@H]3CC[C@]12C`, the growth is -98.4% (active).
With `CCN(CC)c1ccc(/C=C/C(=O)c2cccc(NS(C)(=O)=O)c2)cc1`, the growth is 25.8%.
Still for that read-out and setting: with `C/C(=C\CCc1ccoc1)CC/C=C(\C)CCCC1COC(=O)C1` (stereo not drawn) the figure was 98.2%; with `O=C(COc1ccc(/C=C2\Cc3ccccc3C2=O)cc1)c1ccc(Cl)cc1`, 77.7%; with `O=C(Nc1cccc(-n2cc(-c3ccncc3)c(-c3cc(O)cc(Cl)c3)n2)c1)Nc1ccc(Cl)c(Cl)c1`, -57.3% (active).
Same read-out and setting: with `CCc1nn2c(-c3ccc(Cl)cc3C)c(-c3cc(OC)c(OC)c(OC)c3)nc2s1` the figure was 60.5%.
As to `C[N+]1(C)C2CC[C@@H]1CC(OC(=O)C(O)c1ccccc1)C2` (stereo partly drawn), the growth was 102%.
Same read-out and setting: the value for `COc1ccc2c(c1)sc1nc(-c3ccc(Br)cc3)cn12` was 92.4%.
For `O=C(COc1cccc(/C=C2\Cc3ccccc3C2=O)c1)c1ccc(Cl)cc1`, the growth is 100%.
For the compound `O=C1C2C(C(=O)N1CC[Se][Se]CCN1C(=O)C3C(C1=O)[C@H]1C=C[C@@H]3C1)[C@H]1C=C[C@@H]2C1` (stereo partly drawn), the growth was 1.96% (active).
On the same count and under the same terms, the value for `COC(=O)[C@H]1[C@H]2C[C@@H]3c4[nH]c5cc(OC)ccc5c4CCN3C[C@H]2C[C@@H](OC(=O)/C=C/c2cc(OC)c(OC)c(OC)c2)[C@@H]1OC` was -28% (active); that for `CC1C(=O)NC2=Nc3ccccc3C(=O)NN21` (stereo not drawn) was 90.4%.
The same measure, in the same setting: with `C[C@H]1c2cccc(O)c2C(O)=C2C(=O)[C@]3(O)C(O)=C(C(N)=O)C(=O)[C@@H](N(C)C)[C@@H]3[C@@H](O)[C@@H]21` the figure was 18.6%; with `CC(=O)N1N=C(c2ccc(Nc3nc(NCCO)nc(NCCO)n3)cc2)CC1c1ccc(Cl)cc1` (stereo not drawn), 83.4%; with `COC(=O)C1=CCC(n2cnc3c(N)ncnc32)O1` (stereo not drawn), 98.6%.
Same read-out and setting: the value for `Cc1nn(-c2ccccc2)c2nc(N)c(C3=NCCO3)nc12` was 95.8%.
As to `CCCc1n(Cc2ccc3ccccc3c2)cc[n+]1Cc1ccc2ccccc2c1`, the growth was 1.39% (active).
On the same count and under the same terms, with `BrC1CC(Br)c2c1c1c(c3c2C(Br)CC3Br)C(Br)CC1Br` (stereo not drawn) the figure was 80.9%; with `O=C(CNc1ccc2c(c1)C(=O)c1ccccc1C2=O)Nc1ccc2c(c1)C(=O)c1ccccc1C2=O`, -90.2% (active); with `Cc1ccc(NC(=O)c2sc3nc4c(cc3c2N)C(=O)CCC4)cc1`, 91.7%.
`CCCCCCCCN(CCO)CCCCCCCC`: the growth was 104%.
On the same count and under the same terms, with `COc1cc(-c2nc3nc4sc(C)c(C)c4c(=O)n3[nH]2)cc(OC)c1OC` the figure was 75.9%; with `COC(=O)Nc1ccc2ccc3c(NC(=O)OC)ccc4ccc1c2c43` (tested in a mixture with another compound), 21.7%; with `COc1ccc(Cl)cc1Nc1nc(C(F)(F)F)ccc1C(=O)N/N=C/c1c(Cl)cccc1Cl`, 51.4%.
The same measure, in the same setting: with `O=C(/C=C/c1cccc(O)c1)c1cccc(-n2cc(-c3ccccc3)[nH]c2=O)c1` the figure was -67.7% (active).
Same read-out and setting: the value for `COc1ccc2c(=O)c(OC)c(-c3cc(OC)c(OC)c(OC)c3)oc2c1` was 87.2%; that for `CC(=O)Nc1ccc(C(=O)COc2cccc(/C=C3\CCc4ccccc4C3=O)c2)cc1` was 81%; that for `O=C1Nc2ccc(Cl)cc2[C@@](C#CC2CC2)(C(F)(F)F)O1` was 82.9%.
In the case of `CC(C)N(Cc1ccccc1)c1c(Cl)ssc1=O`, the growth was 99.9%.
On the same count and under the same terms, with `CCCCCc1c(C)[nH]c(/C=C2\N=C(c3ccc[nH]3)C=C2OCc2ccccc2)c1C` the figure was -94.7% [100 µM] (active); with `COc1cc(/C=C/C(=O)CC(=O)/C=C/c2ccc(OC(=O)C3C4CC5CC(C4)CC3C5)c(OC)c2)ccc1OC(=O)C1C2CC3CC(C2)CC1C3` (stereo not drawn), 93%; with `CC[C@H]1CN2CCc3cc(OC)c(OC)cc3C2C[C@@H]1CC1NCCc2cc(OC)c(OC)cc21` (stereo partly drawn), -22.9% (active).
Same read-out and setting: with `Cc1ccc(S(=O)(=O)NCCN2c3nc4ccccc4cc3Sc3cc4ccccc4nc32)cc1` the figure was 70.5%; with `Cn1cnc([N+](=O)[O-])c1Sc1nc(N)nc2nc[nH]c12`, 23%.
Same read-out and setting: the value for `O=c1oc2c(cc1-c1ccc([N+](=O)[O-])cc1)C(O)Oc1ccccc1-2` (stereo not drawn) was 94.8%; that for `CCCCCc1c(C)[nH]c(/C=C2\N=C(c3ccc[nH]3)C=C2Oc2ccc(Cl)cc2)c1C` was -89.8% [100 µM] (active).
`CC1C(C)N(C(=O)CCl)c2ccccc2N1C(=O)CCl` (stereo not drawn): the growth is -93.2% (active).
The same measure, in the same setting: the value for `Nc1nc(NC2CC2)c2ncn(C3C=CC(CO)C3)c2n1` (stereo not drawn) was 109%; that for `O=C(CNC(=O)c1cccc2ccccc12)Nc1ccccc1Oc1ccc(O)cc1` was 15.9% [5 µM].
